Assay outcomes (PubChem)
hcDAF-12 act: H. contortus DAF-12 activation, primary screen; 370,000 compounds, 1.4% hits; activation, % at 6.8 µM; AID 652067; HEK293 hcDAF-12 lit1-tk-luc reporter, luminescence; 0% DMSO, 100% Δ7-dafachronic acid;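 active = activation above the mean of all tested compounds plus 3 SD, cut at about 5.5% in these data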;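 also: 100% = response to 3 µM Δ7-dafachronic acid high control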
DAX1 inh-1: DAX1 (NR0B1) inhibition, primary screen; HEK293T StAR-luciferase reporter, SF-1/DAX-1 repression relief; inhibition, % at 6.8 µM; 370,000 compounds, 1.1% hits;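 active = inhibition above the mean over all tested compounds plus 3 SD, cut at about 3.6% in these data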;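 also: 0% = DAX-1 cells with DMSO and 100% = cells lacking DAX-1 with DMSO; higher inhibition means more luminescence from relief of DAX-1 repression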
ssDAF12 agonist: activates DAF-12 receptor from parasite S. stercoralis; activation, % at 6.8 µM; 370,000 compounds, 1% hits; HEK293 ssDAF-12/GRIP1 lit1-tk-luc reporter, luminescence; % of 3 µM dafachronic acid response;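 active = activation above the mean over all tested compounds plus 3 SD, cut at about 0.9% in these data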;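 also: 0% = DMSO-only wells and 100% = 3 µM delta7-dafachronic acid wells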
DAX1 inh-2: inhibits human nuclear receptor DAX1; P51843; HEK293 Gal4-DAX1 luciferase reporter, luminescence; inhibition, % at 6.75 µM; 340,000 compounds, 0.99% hits; AID 504766;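 active = inhibition above the mean over all tested compounds plus 3 SD, cut at about 4.2% in these data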;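 also: 0% = DAX1-transfected cells with DMSO and 100% = empty-vector control cells with DMSO; inhibition shows as a rise in luminescence from relieved DAX1 repression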
Target sequence (P51843 207-470 limits assumed): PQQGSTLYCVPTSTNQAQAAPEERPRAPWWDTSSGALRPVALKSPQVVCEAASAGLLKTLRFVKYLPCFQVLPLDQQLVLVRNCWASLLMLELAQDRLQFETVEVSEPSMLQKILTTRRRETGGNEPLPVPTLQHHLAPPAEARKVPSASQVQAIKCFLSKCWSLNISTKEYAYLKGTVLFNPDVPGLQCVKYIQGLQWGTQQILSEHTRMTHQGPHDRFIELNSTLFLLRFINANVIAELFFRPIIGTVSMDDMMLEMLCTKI
hgDAF12 agonist: hgDAF-12 agonism, primary luciferase screen; HEK293 GAL4-hgDAF12 UAS-luciferase reporter, agonist luminescence; normalized to butyrate control; activation, % at 6.8 µM; 370,000 compounds, 1.8% hits; AID 687014;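 active = activation above a cutoff set at the mean of all screened compounds plus 3 SD, cut at about 10% in these data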;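 also: 0% = DMSO wells and 100% = sodium butyrate wells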
DAX1 inh confirm: confirmation of human DAX1 (NR0B1) inhibitors. 2,400 compounds, 87% hits. HEK293T StAR-promoter luciferase reporter, SF-1/DAX-1 repression. shares compounds with DAX1 inh-1. inhibition, % at 6.8 µM;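 active = inhibition above the average of every tested compound plus 3 SD, cut at about 3.8% in these data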;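 also: 0% = DAX-1 cells with DMSO and 100% = no DAX-1 control cells with DMSO; active compounds raise luminescence by relieving repression of the StAR reporter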
Target sequence (P51843 whole entry, looked up): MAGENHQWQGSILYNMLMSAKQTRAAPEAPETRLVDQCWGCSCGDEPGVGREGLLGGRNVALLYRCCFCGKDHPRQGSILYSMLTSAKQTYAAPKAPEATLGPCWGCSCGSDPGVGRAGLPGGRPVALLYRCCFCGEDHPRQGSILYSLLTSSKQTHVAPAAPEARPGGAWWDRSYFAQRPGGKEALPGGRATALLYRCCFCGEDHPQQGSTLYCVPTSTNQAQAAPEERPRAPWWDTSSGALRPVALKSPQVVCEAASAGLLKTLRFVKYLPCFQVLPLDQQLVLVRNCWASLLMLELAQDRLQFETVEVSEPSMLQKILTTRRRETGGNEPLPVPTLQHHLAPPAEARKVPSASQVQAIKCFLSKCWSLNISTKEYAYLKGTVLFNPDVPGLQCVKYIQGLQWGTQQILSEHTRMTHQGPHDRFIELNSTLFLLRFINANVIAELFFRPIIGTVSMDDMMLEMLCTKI
SF1 mutant ctr: nonselective inhibitor or artifact in SF-1 mutant DAX1 counter-screen; shares compounds with DAX1 inh-1; HEK293 StAR-luciferase, SF-1 AF2 mutant, luminescence; inhibition, % at 6.8 µM; 2,400 compounds, 78% hits; AID 652136;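 active = inhibition above the mean of all tested compounds plus 3 SD, cut at about 3% in these data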;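 also: 0% = DAX-1 transfected cells with DMSO and 100% = cells without DAX-1 with DMSO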
LXRb hcDAF ctr: activates human LXR-beta, counter-screen for hcDAF-12 agonists; shares compounds with hcDAF-12 act; activation, % at 6.8 µM; 3,400 tested, under 10 active; AID 743027; HEK293 Gal4-LXR tk-luc reporter, luminescence, 24 h; normalized: DMSO 0%, positive control 100%;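 active = mean percent activation of the reporter above a cutoff set as the average over tested compounds plus their standard deviation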
hcDAF12 ag: confirmation of H. contortus DAF-12 agonists. shares compounds with hcDAF-12 act. 3,400 compounds, 61% hits. HEK293 hcDAF-12 lit1-tk-luc reporter, luminescence; % of Δ7-dafachronic acid response. activation, % at 6.8 µM. AID 743032;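 active = mean activation across triplicate tests above the threshold derived from the earlier primary screen, cut at about 5.5% in these data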;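 also: 0% = DMSO only wells and 100% = 3 µM Δ7-dafachronic acid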
hgDAF12 conf: hgDAF-12 agonism, confirmation assay. shares compounds with hgDAF12 agonist. 3,300 compounds, 80% hits. activation, % at 6.8 µM. HEK293 GAL4-hgDAF12 luciferase reporter, agonist mode; percent of butyrate response;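 active = mean activation over triplicate wells above the hit cutoff derived from the earlier primary screen, cut at about 11% in these data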;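 also: 0% = DMSO low control and 100% = 2 mM sodium butyrate high control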
LXRb DAF12 ctr: counter-screen for DAF-12 agonists: agonists of human LXR-beta. shares compounds with hgDAF12 agonist. HEK293 Gal4-LXR luciferase reporter, 24 h. activation, % at 6.8 µM. 3,300 tested, under 10 active. AID 743051;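 active = mean activation of the triplicate above a set limit carried over from the primary screen, none filed active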
* = called active by the depositor; · = no result given. Compounds with a hit are over-represented: about 4.1% of the library has one in this group of screens.

SMILES	hcDAF-12 act	DAX1 inh-1	ssDAF12 agonist	DAX1 inh-2	hgDAF12 agonist	DAX1 inh confirm	SF1 mutant ctr	hgDAF12 conf	LXRb DAF12 ctr	others
CN(C)c1ccc(N=Nc2ccc3ncccc3c2)cc1	6.0*	9.3*	1.5*	5.8*	20.5*	22.3*	7.3*	21.2*	1.2
C=CS(=O)(=O)N(Cc1ccc(F)cc1)C(=C)C(=O)OC	-3.5	-5.8	-1.8	·	-8.6	·	·	·	·
O=[N+]([O-])c1ccc(COc2ccc(CN3CCOCC3)cc2)cc1	3.4	7.7*	-0.5	-1.5	17.8*	4.2*	1.2	9.4	0.6
Cc1cnc(NC(=O)c2cc3ccccc3o2)s1	10.0*	7.3*	1.9*	6.4*	19.0*	17.1*	8.9*	14.9*	1.0	LXRb hcDAF ctr=1.4;hcDAF12 ag=13.6*
O=C(N=Nc1c(O)[nH]c2ccccc12)Nc1ccccc1	2.4	5.5*	1.2*	5.6*	16.6*	16.1*	7.1*	13.1*	0.6
Cc1ccc(C2=NN3C(C2)c2ccccc2OC32C(=O)Nc3ccccc32)cc1 (stereo not drawn)	18.5*	5.3*	2.2*	2.1	25.5*	9.9*	9.4*	19.6*	0.9	LXRb hcDAF ctr=1.1;hcDAF12 ag=8.3*
CC(OC(=O)c1ccc2c(c1)OCCO2)C(=O)c1ccccc1 (stereo not drawn)	7.3*	11.8*	0.8	4.9*	14.4*	10.6*	6.8*	16.0*	1.0	LXRb hcDAF ctr=1.7;hcDAF12 ag=7.8*
COc1ccc(C(=O)NC(=O)NC2(C(Cl)(Cl)Cl)OCCO2)cc1	9.7*	12.1*	1.0*	3.4	24.5*	16.1*	6.0*	20.2*	1.2	LXRb hcDAF ctr=1.3;hcDAF12 ag=9.1*
O=C1C(C=Nc2ccc(F)cc2)=C(O)c2ccccc21	8.9*	5.3*	0.7	0.0	22.1*	19.2*	8.7*	20.4*	0.9	LXRb hcDAF ctr=1.8;hcDAF12 ag=9.5*
Cc1cc(N(C)C)ccc1N=Nc1ccc2ncccc2c1	13.4*	5.2*	1.7*	5.5*	15.2*	18.0*	7.6*	17.9*	1.0	LXRb hcDAF ctr=1.5;hcDAF12 ag=12.6*
C[C@H](CO)N1C[C@H](C)[C@H](CN(C)S(=O)(=O)c2cccs2)Oc2ncc(Br)cc2C1=O	0.0	-0.8	-0.1	·	-1.7	·	·	·	·
S=C(c1ccc(-c2ccc(Cl)cc2)o1)N1CCCCC1	3.8	5.3*	0.2	4.8*	15.4*	14.8*	9.0*	19.7*	1.0
Cc1ccc(S(=O)(=O)N2CCCCC2)cc1NC(=O)COC(=O)c1c(F)cccc1F	-0.7	-0.3	0.1	0.0	2.4	·	·	·	·
CCC1CCCCN1C(=O)CCCc1ccccc1 (stereo not drawn)	1.0	0.7	-0.2	1.1	3.5	·	·	·	·
O=C(c1cccc(Oc2ccccc2)c1)N1CCC(Oc2cccnc2)CC1	-2.2	-1.3	-2.0	·	-4.3	·	·	·	·
CCOC(=O)c1ccccc1NC(=O)c1ccc2nc[nH]c2c1	-1.7	-0.8	-1.6	-1.3	-1.5	·	·	·	·
COc1ccc(C(=O)Cc2ccccc2C(=O)O)cc1	0.3	-0.2	-0.9	2.5	2.2	·	·	·	·
COc1ccccc1OCC(=O)Nc1ncc(C)s1	4.7	10.4*	0.3	1.3	17.4*	8.5*	6.7*	14.9*	0.9
Cc1cc(Nc2ccc(OC(F)F)cc2)cc(=O)n1-c1ccc(OC(F)F)cc1	-2.1	-2.1	-1.5	·	-1.6	·	·	·	·
NC(=O)CCn1c(C(=O)c2cc(Cl)c(N)c(Cl)c2)c2ccccc2[n+]1[O-]	1.9	-0.2	-0.1	-0.1	-1.2	·	·	·	·
O=C(CN1CCCCCCC1)N/N=C/c1ccccc1F	-0.9	-0.2	-1.4	0.3	3.0	·	·	·	·
Cc1ccc(-c2cc(-c3nnc(SCC(=O)Nc4ccccc4-c4ccccc4)n3N)[nH]n2)cc1	-2.1	-1.6	-1.5	·	0.5	·	·	·	·
CC(C)Oc1cccc(C(=O)NC2=NCCS2)c1	1.2	5.0*	0.2	1.3	14.7*	5.9*	4.1*	10.6*	0.3
N#CCn1c2ccccc2c2nc3ccccc3nc21	1.0	-0.5	-1.3	0.8	-0.6	·	·	·	·
CC(C)Oc1cccc(-c2n[nH]c(=S)n2N=Cc2ccc(O)cc2O)c1	-0.5	0.4	-1.8	·	-2.8	·	·	·	·
SMILES	hcDAF-12 act	DAX1 inh-1	ssDAF12 agonist	DAX1 inh-2	hgDAF12 agonist	DAX1 inh confirm	SF1 mutant ctr	hgDAF12 conf	LXRb DAF12 ctr	others
Nc1nc2c(ncn2[C@@H]2O[C@H](C(=O)NCC(c3ccccc3)c3ccccc3)[C@@H](O)[C@H]2O)c(=O)[nH]1	-1.7	-0.1	-1.1	·	1.1	·	·	·	·
Cc1ccc(Cn2cc(CN3[C@@H](CC(C)C)COc4cccc(F)c4S3(=O)=O)nn2)cc1	-2.1	-0.5	-0.8	·	1.6	·	·	·	·
Cc1ccc(N(C)S(=O)(=O)c2cc(-c3cnc(C4CC4)o3)ccc2C)cc1	1.3	2.2	-1.0	0.8	3.1	·	·	·	·
COC(=O)c1ccc(S(=O)(=O)N2CCC(NC(=O)CCC3CCCC3)CC2)cc1	0.3	-0.1	-1.8	·	-2.2	·	·	·	·
O=C(NC1CCCCC1)c1ccc(-c2ccccc2F)o1	10.0*	8.7*	2.0*	1.5	19.6*	18.5*	6.2*	19.2*	1.1	LXRb hcDAF ctr=0.9;hcDAF12 ag=6.1*
CC(C)=CCC[C@@]1(C(=O)O)[C@H]2CC=C(CO)[C@@H]1CC/C(C)=C/CC/C(C)=C/C2	-2.6	-0.7	-1.3	·	-6.0	·	·	·	·
COc1ccc(/C=C/c2nc3ccccc3n2Cc2ccc(OC)c(OC)c2)cc1	7.7*	5.9*	0.9*	-0.3	26.8*	19.4*	6.8*	15.1*	0.9	LXRb hcDAF ctr=1.4;hcDAF12 ag=8.6*
O=S1(=O)CC(c2ccccc2)=NN=C(c2ccccc2)C1	9.5*	7.6*	1.5*	3.1	16.6*	11.1*	3.9*	15.5*	1.0	LXRb hcDAF ctr=1.3;hcDAF12 ag=8.5*
COc1ccc(-c2coc3cc(OC)ccc3c2=O)cc1	5.2	5.8*	-0.3	4.0	19.3*	11.9*	7.0*	12.8*	0.9
COc1ccc2c(CN(C)Cc3ccccc3)cc(=O)oc2c1	2.3	7.2*	0.8	·	15.0*	7.6*	4.1*	14.9*	0.9
CC(=O)Oc1ccc2c(=O)c(-c3ccccc3)coc2c1	1.5	5.9*	-1.4	0.2	13.5*	6.5*	4.0*	9.5	0.4
